Among all 53,000 sequences or so, about 3,700 (7%) were called active. Many of the other results were omitted from the sample, so actives are more common in it than they were. Unmarked numbers belong to inactive results.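 The calls were made as follows: active = gene knockdowns whose robust z-score for IL-1 alpha signal is at least 2 or at most -2, so actives lie on both sides; inactive = the rest.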

The nature of the experiment: Components of the Cytosolic LPS Sensing Pathway: Gene Identification via Genome-wide siRNA Screen.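 Also: robust z of the log signal after scaling to non-targeting control siRNA wells of the plate.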 The settings on record: RAW264.7 macrophages, IL-1a HTRF, actives lie on both sides, screened at 100 nM (by protocol), cells primed 5 h with Pam3CSK4 first. An outline of the steps: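 Three distinct siRNAs per gene were tested singly at 100 nM in RAW264.7 macrophages. Following Pam3CSK4 priming and 24 hour LipidA transfection, IL-1a secretion was read by HTRF.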
For GGACUUUAAAUGCAAUAUCTT against Trps1, the z-score is -0.567.
With GCGCAAUACGUGGGUUUGUTT against Shisal2b, the z-score is 0.254.
Take GGGCAUUUCUUCAGCUAAUTT against Tfec: the z-score is -1.04.
In the case of GGUUCAGUUUGCCAAAGACTT against Elfn1, the z-score was 1.45.
For the sequence CCGUGACAGUCAUGUUGAUTT against Amt, the z-score was 0.235.
For the sequence CCGUACAUCGAGAAAUACATT against Hal, the z-score was 2.36 (active).
Turning to GGCUUGCAUCAAUAAAGAATT against Adam33, the z-score was 0.0554.
The same measure for GGAUCCCAGAUUGAAAACUTT against Rnf5: -0.92; for GGACUCCCUGGAUUUCAGATT against Rapgef3: -1.34; for GCAGGAGGAUUAGUAAAUUTT against Ier2: 0.966.
Take CCCUAGUUACCAAUUCCACTT against Olfr293: the z-score was 2.61 (active).
In the case of CGCUAGCUUAUUUUCCGCCTT against Slc49a4, the z-score was 1.1.
Take CCUUGUAAGUGAGAUCCGATT against Olfr118: the z-score was 1.38.
The same measure for GGCUAAAGGCCUUCUUUUUTT against Reep3: 0.622; for GGUACAAUCCCAGAUUUGATT against Smc3: -2.37 (active).
The same measure for “GCCUUACAUGAGCCCAUGUTT against Olfr550”: -1.96; for GGCAUCUUUCACAGUUUUGTT against Hspa12b: 2.13 (active).
With GCGAUAAGCAGAAUGGCAGTT against 8030462N17Rik, the z-score was -0.9.
As for CCAUCUGAUUAAUGGCUUCTT against Tm7sf2, the z-score was 1.03.
Take CGAAGUCGUGGCAAUGAUUTT against Nfu1: the z-score is 1.39.
With GCCAAGGUUAUCAUGAAUGTT against F13a1, the z-score is -0.141.
For CCUCAAAUUUUGGGUCUCATT against Bcat2 the value was -1.48; for GGCCCUCUCCAAGUCUAUATT against Pex7, 0.7; for CCAGAAUGGCGGGUAUUUGTT against Fbln5, 2.14 (active).
Take CCGUGUCAUUUGGAGAGCUTT against Ndufaf5: the z-score was -0.248.
The same measure for CCGGAGUCAGUAUCCAGAATT against Ndufaf4: -0.282.
As for GCCUUGUUACAAAUAGUCGTT against Tcf12, the z-score was 0.266.
Turning to GGAUCGAGUUUGGUGUAGATT against Usp10, the z-score is -1.39.
With CCAUUACAUCAGCUUUAUUTT against Pamr1, the z-score was -0.845.
As for CCCGGGUUGGGUGUACAUUTT against Sds, the z-score was 3.62 (active).
Regarding GGACCUACUACGUAAACCATT against Nedd4, the z-score is 0.434.
CCUUGAAAAGUCUAAACGUTT against Tmod2: the z-score was 0.375.
GCCAGGAAUGCUAUUCUCGTT against Lrg1: the z-score is -2.26 (active).
In the case of GGAUAUUUAUUGUAUCCCATT against Col8a1, the z-score was -0.918.
Take GGAAAUGGUCCCUCUGUGUTT against Tspoap1: the z-score was -2.99 (active).
In the case of GGACAUAAAAGUGUCUCGATT against Cldn13, the z-score is 0.16.
The same measure for GCUCGAACAUAGCAGCAAGTT against BC061195: -2.11 (active); for GGUCUGCUUUGUCUUGGUGTT against Olfr829: 0.126; for GGUUUUCUUUUCUUCUGCCTT against Aar2: -1.11.
Regarding CGGCCGUCAGCUUCUUUUATT against Olfr283, the z-score is -0.204.
For GGACUUUGUGAUCUUUCCATT against Pias2 the value was -0.57; for GGACUGUGCAGUUAUUGUCTT against Psma6, -2.17 (active).
Regarding GGAUGUGCUCUGUGAAUGCTT against Pgf, the z-score is 0.533.
As for GGCUGUCCGUACCUAUAAATT against Cpb1, the z-score is -1.26.
As to GGUAUCCUGAUUGUUGAGUTT against Fam228a, the z-score was 1.18.
On to GGAGAAACUGGCUUUCUCUTT against Zp3, for which the z-score is 0.918.
In the case of CGAGGAUGAGUUCAGUGAGTT against Pdcl3, the z-score is -1.19.
With GGCAGAGAAAUGGGCAAUGTT against Hcar1, the z-score was 2.12 (active).
As for GCCAACAAGCAUUCCAUUGTT against Mrap, the z-score was -0.991.
In the case of AUUUCUGUAAGGCAAAUGUTT against Olfr970, the z-score is -0.454.
For GGAGUUCACGGAUCUUGAGTT against Ppp1r37 the value was 0.226.
As for CUCUAGCUACUAUUUUCUCTT against Olfr824, the z-score was -1.57.
Turning to GCCCUCUUGUGAUUAAGCATT against Esr1, the z-score was -0.959.
GGUCAUGGAAGAAGCAAAGTT against Sltm: the z-score is 2.08 (active).
Regarding CGGCUUCUUAGGAAACUCUTT against Olfr358, the z-score is -0.369.
As for GGAUGCGCUGAUAUCAGUATT against Olfr370, the z-score was 1.3.
For the sequence CCCAUCGAUCCAUCACAUUTT against Olfr63, the z-score is -1.47.
In the case of CCUAUUAUAGGACAAAGUATT against Efhc2, the z-score was -0.54.
Consider GCUUACUUCCAAGGUCUACTT against Ptch2, for which the z-score is 0.905.
GGUUUUGAGUGAGAAAUGGTT against Plekhb2: the z-score is -0.414.
GGCCGAUUCCAUUGUACAGTT against Fam177a: the z-score was 3.54 (active).
Take GGCGUAGGGCCAUAUCAUUTT against Olfr109: the z-score was -0.117.
As to GGCUGAAUCACCAGAACAUTT against Ikbke, the z-score was -0.644.
As to GGAUUAUGAUUUGCCUGAUTT against 4932414N04Rik, the z-score was 1.05.
For GGUGAAAAGAUCAGAAUACTT against Fahd1 the value was -1.03; for GUAUAGUGUAUCUCAUCAUTT against Olfr1107, 1.56; for GGUAAUGAAUAGGAAACUCTT against Ostm1, -0.773.
As for GGAUGACCUCAUGCUUAUUTT against Prss37, the z-score was -2.31 (active).
For GCCAAAAGGAGGACAUACCTT against Mylk3 the value was 1.08; for GGUCAUCGUGUGCAACCUCTT against Zcchc3, -3.24 (active); for GCCCGCCUAUUUGAAAGCATT against Zfp740, 0.839.
GUAGUUAGGAACUCUUGCUTT against Thnsl2: the z-score was -0.086.
With GGACAGACUGAUUAAGAAATT against Paqr8, the z-score was -0.569.
Consider GCUUGGUCAUUUUAAUAGGTT against Zscan29, for which the z-score was -0.527.
In the case of GGGCAAGUUCCAUCUCCUUTT against Cdc42ep2, the z-score was -2.2 (active).
Turning to GGGCAGGUUGUCUUUCUACTT against Plpp1, the z-score was 0.997.
Take GCUGGAAGAUAGUGCUUUUTT against Itpr1: the z-score was 5.23 (active).
Take GGUGUGAGUGUCGGAAUCUTT against Islr2: the z-score was 0.138.
Consider GCGAGUGUAUGCUUGAGAATT against Hspa12b, for which the z-score was 1.01.
As for CGGGCAGUACUAUGAUUUGTT against Ppp1cc, the z-score is 2.09 (active).
The same measure for GGAGUUAAACAAACAGAGUTT against Psma6: -0.855; for GGGUAAACACCCAUUUAGCTT against Lbx2: -0.156; for CCGGAGGUUCCAACAAACUTT against Dlx1: -0.591.
On to GCCACAAGAUACCAUCAGATT against Bex1, for which the z-score is -1.66.
With GCGCACAGUACAUUCAUUUTT against Drd5, the z-score was 3.62 (active).
As for GGGUCAGCCAAAGGAAAAUTT against Nlrc3, the z-score was -0.193.
Consider GGACAAUCAGUACCUUAACTT against Tex9, for which the z-score is -0.375.
Take GGACAUCAUAUUCGUUUUCTT against C130026L21Rik: the z-score is 1.12.
Take GCCGUACUUCGUCAAGCUATT against Ung: the z-score was 0.395.
Turning to GGAGGAGAGAUGGUAAUCCTT against Olfr729, the z-score is -0.185.
GGAUAAGGUAAUCUCGGUATT against Olfr710: the z-score was -0.472.
Turning to GGAAAUGAUACAUUUGUGATT against Mre11a, the z-score was -0.256.
Take GGUUGUGAUGUGGUGGUCATT against Mdh2: the z-score was 1.3.
In the case of GGGUUACAAUAACUGGACATT against Ggcx, the z-score was 2.32 (active).
Consider GGUUUUAAAGCACUUUGUATT against Jazf1, for which the z-score was 0.288.
The same measure for GGAAGUUUGAGUUUGAGCUTT against Fbxl21: 1.79; for GCUGUCUCGUCAUUUAAGATT against Dym: -0.461.
For the sequence GCUUCGUGGCUUUUUAUGATT against Dlgap3, the z-score is -0.788.
The same measure for GGUUCUAAAUCAGAAGUGCTT against Tyw5: -2.08 (active); for GGCAGUGGAGUGUAUGGAUTT against Popdc2: -0.531.
Regarding GCAGAUUGUGCAGCUAGCATT against Pax4, the z-score is 0.452.
Consider GGCAAAAUCUCAUCAGUCCTT against Iqcc, for which the z-score is -0.131.
For the sequence GGACAACGAUAGCUAACCUTT against Tmem63a, the z-score was 0.453.
On to GGAGAUGAAAAAAACGAGCTT against Rxylt1, for which the z-score was -0.222.
As to CCAGAGUUUUAUAACGGAATT against Olfr1229, the z-score was 0.601.
Take CCAGGCAGCUAAACUGUGUTT against Tex11: the z-score is -0.11.
GGCAAAGAUAAUAAAGCUATT against Xpo1: the z-score was -0.967.
On to GGCACUCAGGAACUUCCUGTT against Eci3, for which the z-score was -2.05 (active).
GGACCAAGAGGACAUUACCTT against Tbl3: the z-score is -0.971.

These data come from PubChem BioAssay AID1508600 (Functional Genomics Laboratory (NCATS/FGL), 2020).
